Laboratory results taken from paper PMC5540273 (PLoS ONE, 2017).

Key:
Conditions in all cases: concentration: 1 μM, replicates: in singlicate; n = 1
MAP4K2 = system: MAP4K2
MAP4K3 = system: MAP4K3
MAP4K4 = system: MAP4K4
MAP4K5 = system: MAP4K5
MAPKAPK2 = system: MAPKAPK2
MAPKAPK5 = system: MAPKAPK5
MARK1 = system: MARK1
MARK2 = system: MARK2
MARK3 = system: MARK3
MARK4 = system: MARK4
MAST1 = system: MAST1
MEK1 = system: T1, MEK1
T1 construct: gene MAP2K1

MEK2 = system: T2, MEK2
T2 construct: gene MAP2K2

MEK3 = system: T3, MEK3
T3 construct: gene MAP2K3

MEK4 = system: T4, MEK4
T4 construct: gene MAP2K4

MEK5 = system: T5, MEK5
T5 construct: gene MAP2K5

MEK6 = system: T6, MEK6
T6 construct: gene MAP2K6

MELK = system: MELK
MERTK = system: MERTK
MET = system: MET
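Also: KINOMEscan kinase panel screen.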

SMILES | %Inh (MAP4K2) [%] | %Inh (MAP4K3) [%] | %Inh (MAP4K4) [%] | %Inh (MAP4K5) [%] | %Inh (MAPKAPK2) [%] | %Inh (MAPKAPK5) [%] | %Inh (MARK1) [%] | %Inh (MARK2) [%] | %Inh (MARK3) [%] | %Inh (MARK4) [%] | %Inh (MAST1) [%] | %Inh (MEK1) [%] | %Inh (MEK2) [%] | %Inh (MEK3) [%] | %Inh (MEK4) [%] | %Inh (MEK5) [%] | %Inh (MEK6) [%] | %Inh (MELK) [%] | %Inh (MERTK) [%] | %Inh (MET) [%]
CS(=O)(=O)CCNCc1nc(-c2ccc3ncnc(Nc4ccc(OCc5ccccc5)c(Cl)c4)c3c2)cs1.Cl [GW582764] | 0 | 0 | 10 | 8 | 21 | 0 | 0 | 0 | 0 | 0 | 43 | 0 | 0 | 0 | 16 | 84 | 0 | 0 | 9 | 0
COc1cccc(CNC(=O)NC2CCN(c3ccnc(Nc4ccc(F)cc4)n3)C2)c1 (stereo not drawn) [GSK1379723] | 0 | 8 | 2 | 1 | 16 | 0 | 0 | 0 | 0 | 0 | 6 | 10 | 0 | 0 | 36 | 53 | 0 | 0 | 26 | 0
O=C1NC(=O)C(c2ccc(Cl)cc2)=C1Nc1ccc(O)cc1 [SB-340867] | 0 | 0 | 0 | 0 | 8 | 0 | 0 | 1 | 20 | 0 | 24 | 0 | 0 | 9 | 0 | 8 | 0 | 1 | 0 | 0
Nc1cccc(-c2ccc3c(N)n[nH]c3c2)n1 [GSK2192730] | 59 | 0 | 0 | 0 | 0 | 0 | 0 | 10 | 0 | 0 | 0 | 3 | 22 | 3 | 1 | 31 | 18 | 0 | 0 | 0
O=C(Nc1n[nH]c2nc(-c3cccs3)c(Br)cc12)C1CCCC1 [SB-743341] | 0 | 0 | 0 | 0 | 5 | 17 | 22 | 8 | 2 | 19 | 12 | 15 | 14 | 18 | 23 | 31 | 0 | 0 | 0 | 0
Cc1c(Cn2c(C)c(C)n3c(=O)cc(N4CCOCC4)nc23)cccc1C(F)(F)F [GSK2328680] | 0 | 0 | 0 | 0 | 16 | 0 | 0 | 0 | 19 | 0 | 0 | 0 | 0 | 0 | 0 | 0 | 0 | 1 | 0 | 0
COc1cccc(C2=C(Nc3cc(Cl)c(O)c(Cl)c3)C(=O)NC2=O)c1 [SB-390767] | 0 | 0 | 0 | 1 | 15 | 0 | 0 | 0 | 0 | 0 | 1 | 0 | 0 | 0 | 0 | 17 | 0 | 17 | 0 | 0
COc1ccc2cc(-c3nc(-c4ccccc4C(C)C)[nH]c3-c3ccncc3)ccc2c1 [SB-660566] | 0 | 0 | 31 | 3 | 16 | 0 | 7 | 0 | 0 | 3 | 2 | 0 | 0 | 0 | 65 | 11 | 45 | 26 | 33 | 0
Cc1ccc(-c2nc(Nc3ccncc3)c3ccccc3n2)s1 [GSK189015] | 0 | 19 | 23 | 15 | 25 | 0 | 7 | 0 | 22 | 13 | 0 | 11 | 1 | 0 | 11 | 17 | 0 | 0 | 11 | 10
Cn1cncc1-c1cc2c(Nc3ccc(OCc4ccccc4)cc3)ncnc2cn1 [GW281179] | 0 | 0 | 1 | 0 | 24 | 0 | 0 | 0 | 0 | 11 | 0 | 11 | 5 | 0 | 24 | 99.2 | 0 | 0 | 0 | 0
FC(F)(F)c1ccccc1-c1cc(-c2c[nH]nc2-c2ccccn2)ccn1 [GW679396] | 0 | 0 | 10 | 3 | 0 | 8 | 0 | 0 | 0 | 12 | 4 | 0 | 0 | 0 | 16 | 0 | 0 | 0 | 26 | 0
COc1ccc(CSc2nnc(-c3ccc4c(c3)CCO4)o2)cc1 | 0 | 0 | 0 | 0 | 0 | 0 | 0 | 21 | 0 | 0 | 7 | 0 | 0 | 0 | 0 | 1 | 0 | 0 | 0 | 0
CC(=O)c1c(C)c2cnc(Nc3ccc(N4CCNCC4)cn3)nc2n(C2CCCC2)c1=O | 0 | 17 | 0 | 0 | 0 | 0 | 6 | 0 | 0 | 13 | 0 | 0 | 0 | 0 | 0 | 1 | 0 | 5 | 0 | 0
Cc1ccc(NC(=O)c2ccc(Cl)cc2)cc1-c1ccc(C(=O)Nc2ccncc2)cc1 [GSK1398467] | 0 | 0 | 13 | 3 | 24 | 0 | 36 | 80 | 0 | 0 | 0 | 0 | 0 | 0 | 3 | 0 | 0 | 0 | 18 | 0
O=C1NC(=O)C(c2ccc(Cl)cc2)=C1Nc1cccc(Cl)c1 [SB-317651] | 6 | 1 | 0 | 0 | 0 | 0 | 0 | 13 | 6 | 0 | 23 | 0 | 13 | 27 | 0 | 4 | 3 | 16 | 2 | 0
CN1c2ccc(-c3ccc(C(N)=O)cc3)cc2-c2[nH]ncc2S1(=O)=O | 1 | 6 | 29 | 23 | 0 | 0 | 14 | 0 | 0 | 27 | 0 | 41 | 17 | 16 | 0 | 24 | 0 | 10 | 46 | 14

SMILES | %Inh (MAP4K2) [%] | %Inh (MAP4K3) [%] | %Inh (MAP4K4) [%] | %Inh (MAP4K5) [%] | %Inh (MAPKAPK2) [%] | %Inh (MAPKAPK5) [%] | %Inh (MARK1) [%] | %Inh (MARK2) [%] | %Inh (MARK3) [%] | %Inh (MARK4) [%] | %Inh (MAST1) [%] | %Inh (MEK1) [%] | %Inh (MEK2) [%] | %Inh (MEK3) [%] | %Inh (MEK4) [%] | %Inh (MEK5) [%] | %Inh (MEK6) [%] | %Inh (MELK) [%] | %Inh (MERTK) [%] | %Inh (MET) [%]
CC(C)c1cc(-c2ccc3c(N)n[nH]c3c2)nc(N)n1 [GSK2250882] | 0 | 0 | 1 | 0 | 23 | 0 | 0 | 9 | 0 | 0 | 0 | 0 | 0 | 0 | 8 | 29 | 5 | 15 | 21 | 0
COc1ccc(-c2coc3ccc(-c4nnc(C)o4)cc23)cc1 | 0 | 0 | 0 | 0 | 0 | 0 | 100 | 30 | 0 | 100 | 0 | 0 | 4 | 0 | 1 | 0 | 0 | 0 | 8 | 0
COC(=O)c1cccc(NC(=O)NC2CCN(c3ccnc(Nc4ccc(OC)cc4)n3)C2)c1 (stereo not drawn) [GSK1379746] | 0 | 0 | 0 | 0 | 14 | 0 | 0 | 0 | 4 | 0 | 13 | 0 | 0 | 0 | 34 | 33 | 0 | 0 | 22 | 0
COc1cccc(NC(=O)Nc2ccc(C)c(-c3ccc(C(=O)Nc4ccncc4)cc3)c2)c1 [GSK1398474] | 0 | 0 | 24 | 16 | 5 | 0 | 94.1 | 18 | 0 | 20 | 0 | 0 | 0 | 0 | 42 | 8 | 0 | 0 | 35 | 16
Cc1ccc(NC(=O)Nc2ccccc2)cc1-c1ccc(C(=O)Nc2ccncc2)cc1 [GSK1398471] | 0 | 2 | 1 | 0 | 1 | 0 | 0 | 1 | 45 | 0 | 0 | 0 | 0 | 0 | 23 | 4 | 8 | 11 | 40 | 4
CSc1ccc(-c2nc3n(c2-c2ccncc2)CCC3)cc1 [SKF-105561] | 0 | 0 | 1 | 0 | 10 | 22 | 0 | 16 | 0 | 0 | 16 | 1 | 25 | 18 | 0 | 22 | 0 | 18 | 0 | 0
Cc1ccc(NC(=O)Nc2ccccc2F)cc1-c1ccc(C(=O)Nc2ccncc2)cc1 [GSK1398477] | 0 | 21 | 29 | 27 | 37 | 0 | 8 | 5 | 0 | 19 | 0 | 0 | 0 | 0 | 26 | 37 | 0 | 14 | 31 | 0
O=c1cc(N2CCOCC2)nc2n(Cc3ccccc3F)ccn12 [GSK2297428] | 0 | 0 | 0 | 0 | 0 | 0 | 100 | 0 | 0 | 69 | 0 | 0 | 0 | 0 | 0 | 0 | 0 | 0 | 42 | 0
COc1ccc(Nc2nccc(NCCNC(=O)Nc3cc(C)ccc3C)n2)cc1 [GSK1379899] | 0 | 3 | 16 | 26 | 15 | 0 | 0 | 0 | 0 | 9 | 0 | 0 | 0 | 0 | 0 | 66 | 0 | 0 | 11 | 0
Cc1ccccc1Cn1ccn2c(=O)cc(N3CCOCC3)nc12 [GSK2269905] | 0 | 0 | 0 | 0 | 19 | 0 | 99.2 | 0 | 0 | 96.6 | 0 | 0 | 0 | 0 | 27 | 13 | 0 | 0 | 25 | 0
COC(=O)c1cccc(NC(=O)NC2CCN(c3ccnc(Nc4ccc(F)cc4)n3)C2)c1 (stereo not drawn) [GSK1379725] | 0 | 0 | 1 | 0 | 15 | 0 | 0 | 0 | 42 | 0 | 0 | 0 | 0 | 0 | 36 | 12 | 0 | 0 | 2 | 0
COC(=O)C(Cc1ccccc1)NC(=O)NC1CCN(c2ccnc(Nc3ccc(F)cc3)n2)C1 (stereo not drawn) [GSK1379714] | 0 | 0 | 9 | 3 | 21 | 0 | 0 | 8 | 0 | 4 | 42 | 35 | 0 | 31 | 0 | 54 | 4 | 40 | 0 | 0
c1ccc(-c2ccnc3[nH]ccc23)cc1 [SB-693578] | 32 | 22 | 0 | 0 | 26 | 0 | 100 | 0 | 0 | 62 | 44 | 49 | 29 | 10 | 28 | 45 | 0 | 0 | 15 | 0
Cc1cnc(N)c(/C=C/c2cncc(C(=O)NCCc3ccc(Cl)cc3Cl)c2)c1.Cl [GSK190937] | 4 | 0 | 17 | 18 | – | – | 0 | 6 | 0 | 0 | 5 | 0 | 0 | 0 | 34 | 41 | 0 | 2 | 29 | 0
CS(=O)(=O)CCNCc1nc(-c2ccc3ncnc(Nc4ccc5c(cnn5Cc5ccccc5)c4)c3c2)cs1.Cl.Cl [GW569716] | 0 | 9 | 0 | 0 | 19 | 0 | 0 | 0 | 0 | 0 | 32 | 0 | 0 | 0 | 0 | 99.6 | 0 | 0 | 0 | 0
